Source: PubChem BioAssay AID1159580 (chemical genetic matrix, 2015)
The campaign covered roughly 5,500 compounds. About 2,000 (36%) were called active. About 18% were inconclusive and are not listed. Rule as the data show it: active = normalized growth mostly below about 0.91 (no sharp cut-off); inconclusive = no clear call, values can overlap the other calls; inactive = mostly above about 0.92. The list shows a part of the results.

Assay: chemical genetic growth profiling, strain panel (AID 1159580);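 also: tested at 20 µM; growth read once vehicle control cultures reached saturation at 30 °C; 1 = growth at the plate median or of vehicle wells; lower values mean less growth of the strain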
Details: S. cerevisiae deletion strains, growth OD
[1] = locus YGR078C, strain PAC10, stronger effect = lower value
[2] = locus YJL095W, strain BCK1, stronger effect = lower value
[3] = locus YMR307W, strain GAS1, stronger effect = lower value
[4] = locus YPL055C, strain LGE1, stronger effect = lower value

Measured: normalized growth

C=C(C)/C=C1/C=CC(=O)C(C)=C1
inactive: locus YBR229C, strain ROT2, stronger effect = lower value 0.99 | locus YOL012C, strain htz1 0.247
active: locus YBR021W, strain FUR4, stronger effect = lower value 0.466 | locus YCL029C, strain bik1, stronger effect = lower value 0.611 | locus YDL035C, strain GPR1, stronger effect = lower value 0.185 | locus YDL074C, strain BRE1, stronger effect = lower value 0.26 | locus YDL101C, strain DUN1, stronger effect = lower value 0.803 | locus YDL185W, strain tfp1, stronger effect = lower value 0.06 | locus YDL192W, strain arf1, stronger effect = lower value 0.0749 | locus YDR101C, strain arx1, stronger effect = lower value 0.613 | locus YDR162C, strain NBP2, stronger effect = lower value 0.208 | locus YDR318W, strain mcm21, stronger effect = lower value 0.0733 | locus YDR388W, stronger effect = lower value 0.544 | locus YDR502C, strain sam2, stronger effect = lower value 0.0764 | locus YEL061C, strain CIN8, stronger effect = lower value 0.288 | locus YER110C, stronger effect = lower value 0.472 | locus YER155C, strain BEM2, stronger effect = lower value 0.27 | locus YER167W, strain BCK2, stronger effect = lower value 0.151 | locus YGL078C, strain dbp3, stronger effect = lower value 0.0621 | locus YGL086W, strain mad1, stronger effect = lower value 0.0823 | locus YGL248W, strain PDE1, stronger effect = lower value 0.152 | [1] 0.097 | locus YGR135W, strain pre9, stronger effect = lower value 0.129 | locus YGR252W, strain gcn5, stronger effect = lower value 0.264 | locus YHR079C, strain IRE1 (second series), stronger effect = lower value 0.687 | locus YHR094C, strain hxt1, stronger effect = lower value 0.088 | locus YHR129C, strain ARP1, stronger effect = lower value 0.107 | locus YHR200W, strain rpn10, stronger effect = lower value 0.27 | locus YIL066C, strain RNR3, stronger effect = lower value 0.458 | locus YIL073C, strain SPO22, stronger effect = lower value 0.179 | locus YIL125W, strain kgd1, stronger effect = lower value 0.0607 | locus YIR030C, strain dcg1, stronger effect = lower value 0.42 | [2] 0.375 | locus YJL134W, strain LCB3, stronger effect = lower value 0.183 | locus YJL168C, strain set2, stronger effect = lower value 0.203 | locus YJL187C, strain SWE1 (second series), stronger effect = lower value 0.636 | locus YKL068W, stronger effect = lower value 0.0579 | locus YKL085W, strain MDH1 (second series), stronger effect = lower value 0.0777 | locus YKL085W, strain MDH1, stronger effect = lower value 0.0777 | locus YKL190W, strain CNB1, stronger effect = lower value 0.198 | locus YKR001C, strain vps1, stronger effect = lower value 0.0676 | locus YLR039C, strain RIC1, stronger effect = lower value 0.166 | locus YLR058C, strain SHM2, stronger effect = lower value 0.755 | locus YLR102C, strain apc9, stronger effect = lower value 0.0756 | locus YLR262C, strain YPT6, stronger effect = lower value 0.152 | locus YLR268W, strain sec22, stronger effect = lower value 0.076 | locus YLR330W, strain CHS5, stronger effect = lower value 0.0909 | locus YLR371W, strain rom2, stronger effect = lower value 0.0908 | locus YLR418C, strain cdc73, stronger effect = lower value 0.116 | locus YML016C, strain PPZ1, stronger effect = lower value 0.228 | locus YML032C, strain rad52, stronger effect = lower value 0.7 | locus YML124C, strain tub3, stronger effect = lower value 0.174 | locus YMR078C, strain ctf18, stronger effect = lower value 0.0861 | locus YMR223W, strain ubp8, stronger effect = lower value 0.108 | [3] 0.147 | locus YNL067W, strain RPL9B, stronger effect = lower value 0.0907 | locus YNL128W, strain TEP1, stronger effect = lower value 0.229 | locus YNL233W, strain BNI4, stronger effect = lower value 0.188 | locus YNL250W, strain rad50, stronger effect = lower value 0.0988 | locus YNL271C, strain bni1, stronger effect = lower value 0.0645 | locus YNL298W, strain CLA4, stronger effect = lower value 0.06 | locus YNL307C, strain MCK1, stronger effect = lower value 0.0748 | locus YNR052C, strain pop2, stronger effect = lower value 0.748 | locus YOL006C, strain TOP1, stronger effect = lower value 0.202 | locus YOL147C, strain pex11, stronger effect = lower value 0.464 | locus YOR061W, strain CKA2, stronger effect = lower value 0.449 | locus YOR069W, strain VPS5, stronger effect = lower value 0.0688 | locus YOR136W, strain idh2, stronger effect = lower value 0.106 | locus YOR144C, strain elg1, stronger effect = lower value 0.646 | locus YOR184W, strain ser1, stronger effect = lower value 0.0806 | locus YOR316C, strain cot1, stronger effect = lower value 0.0831 | [4] 0.103 | locus YPR119W, strain clb2, stronger effect = lower value 0.0703 | locus YPR141C, strain kar3, stronger effect = lower value 0.0832 | locus YPR163C, strain tif3, stronger effect = lower value 0.0853 | locus YPR167C, strain met16, stronger effect = lower value 0.0692 | strain wtn01, stronger effect = lower value 0.0763

CCOC(=O)c1ncn2c1CN(C)C(=O)c1cc(F)ccc1-2
inactive: locus YAL013W, strain DEP1, stronger effect = lower value 0.994 | locus YAL021C, strain ccr4, stronger effect = lower value 1.01 | locus YAL026C, strain drs2, stronger effect = lower value 1.02 | locus YAL030W, strain snc1, stronger effect = lower value 1.02 | locus YAL040C, strain CLN3, stronger effect = lower value 1 | locus YBL061C, strain skt5, stronger effect = lower value 1.01 | locus YBR009C, strain hhf1, stronger effect = lower value 1.03 | locus YBR023C, strain chs3, stronger effect = lower value 1.02 | locus YBR171W, strain sec66, stronger effect = lower value 1.02 | locus YBR231C, strain swc5, stronger effect = lower value 1.02 | locus YBR279W, strain paf1, stronger effect = lower value 1.01 | locus YCL011C, strain gbp2, stronger effect = lower value 1.01 | locus YCL016C, strain dcc1, stronger effect = lower value 1.02 | locus YCL061C, strain MRC1 (second series), stronger effect = lower value 1 | locus YCL061C, strain MRC1, stronger effect = lower value 1.02 | locus YCL069W, strain vba3, stronger effect = lower value 1.01 | locus YCR088W, strain abp1, stronger effect = lower value 1.02 | locus YDL005C, strain med2, stronger effect = lower value 1.02 | locus YDL040C, strain nat1, stronger effect = lower value 1.02 | locus YDR001C, strain nth1, stronger effect = lower value 1.02 | locus YDR069C, strain doa4, stronger effect = lower value 1.03 | locus YDR137W, strain rgp1, stronger effect = lower value 1 | locus YDR150W, strain NUM1, stronger effect = lower value 1.01 | locus YDR159W, strain sac3, stronger effect = lower value 1.03 | locus YDR195W, strain ref2 1.02 | locus YDR297W, strain sur2, stronger effect = lower value 1.01 | locus YDR334W, strain swr1, stronger effect = lower value 1.02 | locus YDR335W, strain msn5, stronger effect = lower value 1.02 | locus YDR363W, strain ESC2, stronger effect = lower value 0.997 | locus YDR392W, strain spt3, stronger effect = lower value 0.994 | locus YEL003W, strain gim4, stronger effect = lower value 1.02 | locus YEL037C, strain rad23, stronger effect = lower value 1.01 | locus YEL061C, strain CIN8 (second series), stronger effect = lower value 1.02 | locus YER002W, strain NOP16, stronger effect = lower value 0.993 | locus YER015W, strain faa2, stronger effect = lower value 1.01 | locus YER016W, strain bim1, stronger effect = lower value 1.01 | locus YER111C, strain swi4, stronger effect = lower value 1.01 | locus YER155C, strain BEM2 (second series), stronger effect = lower value 1.01 | locus YFR010W, strain ubp6, stronger effect = lower value 1.02 | locus YGL167C, strain pmr1, stronger effect = lower value 1.03 | locus YGL173C, strain kem1, stronger effect = lower value 1.02 | locus YGL227W, strain vid30, stronger effect = lower value 1.02 | locus YGL240W, strain doc1, stronger effect = lower value 1.04 | locus YGL253W, strain hxk2, stronger effect = lower value 1.02 | [1] 1.01 | locus YHR013C, strain ard1, stronger effect = lower value 1.03 | locus YHR027C, strain rpn1, stronger effect = lower value 1.01 | locus YHR030C, strain SLT2, stronger effect = lower value 0.986 | locus YHR079C, strain IRE1, stronger effect = lower value 0.997 | locus YHR142W, strain chs7, stronger effect = lower value 0.972 | locus YJL092W, strain hpr5, stronger effect = lower value 1.02 | locus YJL095W, strain BCK1 (second series), stronger effect = lower value 1.02 | [2] 0.997 | locus YJL115W, strain asf1, stronger effect = lower value 1.02 | locus YJL129C, strain trk1, stronger effect = lower value 1.01 | locus YJL154C, strain vps35, stronger effect = lower value 1.02 | locus YJL164C, strain tpk1, stronger effect = lower value 1.02 | locus YJL166W, strain qcr8, stronger effect = lower value 1.03 | locus YJL187C, strain SWE1, stronger effect = lower value 1.02 | locus YJR066W, strain TOR1, stronger effect = lower value 0.93 | locus YJR075W, strain HOC1, stronger effect = lower value 1 | locus YKL160W, strain elf1, stronger effect = lower value 1.01 | locus YKR026C, strain gcn3, stronger effect = lower value 1.01 | locus YKR091W, strain srl3, stronger effect = lower value 1.01 | locus YLL001W, strain dnm1, stronger effect = lower value 1.01 | locus YLL026W, stronger effect = lower value 1.02 | locus YLL041C, strain sdh2, stronger effect = lower value 1.02 | locus YLR027C, strain aat2, stronger effect = lower value 1.02 | locus YLR113W, strain HOG1, stronger effect = lower value 1.01 | locus YLR221C, strain rsa3, stronger effect = lower value 1.02 | locus YLR258W, strain gsy2, stronger effect = lower value 1.02 | locus YLR262C, strain YPT6 (second series), stronger effect = lower value 1.02 | locus YLR320W, strain mms22, stronger effect = lower value 1.03 | locus YLR342W, strain FKS1, stronger effect = lower value 1.02 | locus YLR357W, strain rsc2, stronger effect = lower value 1.03 | locus YLR370C, strain arc18, stronger effect = lower value 1.02 | locus YLR384C, strain iki3, stronger effect = lower value 1.02 | locus YML120C, strain ndi1, stronger effect = lower value 1 | locus YMR058W, strain fet3, stronger effect = lower value 1.02 | locus YMR125W, strain sto1, stronger effect = lower value 1.03 | locus YMR129W, stronger effect = lower value 1.01 | locus YMR205C, strain PFK2, stronger effect = lower value 1.03 | locus YMR231W, strain pep5, stronger effect = lower value 1.01 | [3] 0.985 | locus YNL071W, strain lat1, stronger effect = lower value 1.01 | locus YNL175C, strain NOP13, stronger effect = lower value 0.999 | locus YNL183C, strain NPR1, stronger effect = lower value 0.938 | locus YNL197C, strain WHI3, stronger effect = lower value 0.999 | locus YNL209W, strain ssb2, stronger effect = lower value 1.02 | locus YNL224C, strain SQS1, stronger effect = lower value 1 | locus YNL248C, strain rpa49, stronger effect = lower value 0.992 | locus YNL322C, strain KRE1 (second series), stronger effect = lower value 1.01 | locus YNR049C, strain mso1, stronger effect = lower value 1.02 | locus YOR001W, strain rrp6, stronger effect = lower value 1.01 | locus YOR070C, strain gyp1, stronger effect = lower value 1.02 | locus YOR080W, strain dia2, stronger effect = lower value 1.02 | locus YOR083W, strain WHI5 (second series), stronger effect = lower value 1.03 | locus YOR083W, strain WHI5, stronger effect = lower value 0.997 | locus YOR106W, strain vam3, stronger effect = lower value 1.01 | locus YOR231W, strain MKK1, stronger effect = lower value 0.983 | locus YOR265W, strain rbl2, stronger effect = lower value 1.02 | locus YOR270C, strain vph1, stronger effect = lower value 1.02 | locus YOR290C, strain snf2, stronger effect = lower value 1.01 | locus YPL051W, strain arl3, stronger effect = lower value 1.01 | [4] 1.01 | locus YPL078C, strain atp4, stronger effect = lower value 1 | locus YPL106C, strain sse1, stronger effect = lower value 1.04 | locus YPL240C, strain hsp82, stronger effect = lower value 1 | locus YPL256C, strain CLN2, stronger effect = lower value 0.973
